# From PubChem
# A selection: hits, their analogues and other compounds. The true share with any hit is near 12%.
# BAZ2B inh: BAZ2B (human) inhibition. Q9UIF8. AlphaScreen BAZ2B-H3K14Ac peptide displacement. Potency, µM (highest dose often 114 µM), most hits filed as inhibitors. actives 4.4% (n = 360,000); further: nearly all actives have a fitted effect of over 60% in size
#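 BAZ2B (50 nM) with biotin-H3(5-23)K14Ac peptide (50 nM) in PBS pH 7.4, 0.01% Tween-20, preformed 30 min, then compound 30 min at room temperature; top concentration 110uM. AlphaScreen streptavidin donor/nickel chelate acceptor beads (10 ug/mL final), 20 min dark, signal read.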
# JMJD2A Tudor inh: JMJD2A Tudor domain (human) inhibition | actives 4.4% (n = 390,000) | Potency, µM (highest dose often 114 µM), actives largely listed as inhibitors | AlphaScreen JMJD2A-Tudor / H3K4me3 peptide binding | O75164; further: nearly all actives have a fitted effect of over 50% in size
# G9a inh: G9a (human) methyltransferase inhibition | Potency, µM (doses to about 102 µM), actives largely listed as inhibitors | actives 8.8% (n = 350,000) | G9a H3K9 monomethylation, AlphaScreen, 2 h; further: nearly all actives have a fitted effect of over 75% in size
#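 Enzyme 20 nM + cpd, 15 min RT; add b-H3K9 pep 500 nM / SAM 20 uM; 2 h RT; anti-H3K9me1 Ab 0.5 ug/mL + SA donor / anti-rabbit acceptor beads 20 ug/mL each, 10 min; AlphaScreen read.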
# PI5P4K alpha inh: PI5P4K alpha (human) kinase inhibition. P48426. PI5P4Kalpha enzyme, ADP-Glo luminescence, 60 min; active compounds read low. max response, %. actives 1.2% (n = 330,000); active means max response of -50% or lower; inconclusive means between -30% and -50%; inactive means -30% or higher; further: value at the top dose of about 77 µM
#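 Single end-point luminescence (ADP-Glo) quantified ADP from PI5P4Kalpha turnover; ATP 5 microM final, 1 h at RT, 0.1% CHAPS and 0.28 mM EGTA in HEPES pH 7.4.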
# PLK1 PBD block: blocks phosphopeptide binding to human PLK1 polo-box domain. P53350. Plk1 PBD binding of FITC phosphopeptide, fluorescence polarization. Potency, µM, most hits filed as inhibitors. actives 2.8% (n = 360,000). AID 720504; further: series mostly up to about 57 µM; nearly all actives have a fitted effect of over 65% in size
# Target sequence (P53350 whole entry, looked up, the tested form may be a part): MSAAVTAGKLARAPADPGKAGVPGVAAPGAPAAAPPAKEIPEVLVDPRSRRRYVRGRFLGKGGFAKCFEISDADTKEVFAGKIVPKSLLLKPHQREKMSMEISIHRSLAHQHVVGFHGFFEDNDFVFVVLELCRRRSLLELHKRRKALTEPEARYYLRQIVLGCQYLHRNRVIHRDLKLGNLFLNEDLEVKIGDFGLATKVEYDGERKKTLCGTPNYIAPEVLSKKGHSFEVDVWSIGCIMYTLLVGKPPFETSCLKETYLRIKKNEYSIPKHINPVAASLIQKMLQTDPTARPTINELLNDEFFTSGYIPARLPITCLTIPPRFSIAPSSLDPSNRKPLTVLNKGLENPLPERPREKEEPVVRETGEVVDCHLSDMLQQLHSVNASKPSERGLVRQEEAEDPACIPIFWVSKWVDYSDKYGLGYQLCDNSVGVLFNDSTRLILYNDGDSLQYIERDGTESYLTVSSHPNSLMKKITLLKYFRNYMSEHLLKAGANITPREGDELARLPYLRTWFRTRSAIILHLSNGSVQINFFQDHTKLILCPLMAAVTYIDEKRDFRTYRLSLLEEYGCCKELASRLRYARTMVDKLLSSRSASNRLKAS
# HP1b binding inh: inhibitors of HP1-beta chromodomain binding to methylated histone tails; AlphaScreen HP1-beta / biotin-H3K9me3 peptide binding; Potency, µM (titrated, usually from 114 µM), usual class: inhibitors; actives 0.56% (n = 390,000); AID 540317; further: nearly all actives have a fitted effect of over 70% in size
#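 HP1-beta protein (50 nM final) preincubated 30 min at room temperature with biotinylated H3(1-18)K9me3 peptide (50 nM) in PBS pH 7.4, 0.01% Tween-20, then compound added for 30 min. AlphaScreen streptavidin donor/nickel chelate acceptor beads (10 ug/mL final), 30 min dark, luminescence read.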
# Hits are given with their value; i = inactive; ? = inconclusive; nt = not tested or not shown; ! = not active in a repeat; [ ] = remark or other dose. Unless noted, the call rests on the fitted dose curve; in most records, active means well fitted curve in the direction sought with a large enough effect; inconclusive means small, poorly fitted or top-dose-only effect, or another doubt; inactive means no such curve, though single readings can be large; an effect the other way counts as inactive or inconclusive.
SMILES,BAZ2B inh,JMJD2A Tudor inh,G9a inh,PI5P4K alpha inh,PLK1 PBD block,HP1b binding inh
Nc1ccc(Nc2nc3ccccc3[nH]2)cc1,45µM,56µM,nt,-52,i,?
CCN(CC(=O)NCc1ccc(F)cc1)Cc1cc(=O)n2ccsc2n1,i,i,45µM,i,i,i
O=c1cc[nH]c2c1ccc1cccnc12,56µM,i,?,i,i,i
Cc1cc(C(=O)CN2C(=O)NC(c3ccccc3)(c3ccccc3)C2=O)c(C)n1Cc1ccco1,i,i,i,i,i,?
O=C1c2cccc3c([N+](=O)[O-])ccc(c23)C(=O)N1c1ccc(Cl)cn1,44.7µM,?,?,nt,?,?
O=C(Nc1ccccc1)/C(=C/c1ccc([N+](=O)[O-])cc1)NC(=O)c1ccco1,i,i,18µM,i,i,i
CCOC(=O)C1CCN(Cc2ccc(OC)c(OCc3ccccc3)c2)CC1,56.2µM,i,28.2µM,i,i,i
COCc1cc(C)nc2c1C(=O)NC(c1ccc(C)cc1)N2Cc1ccccc1 (centres undefined),i,i,i,nt,nt,i
CC(=O)Nc1ccc(N(CC(O)Cn2c3ccccc3c3ccccc32)S(=O)(=O)c2ccc(C)cc2)cc1 (centres undefined),i,i,10µM,i,i,i
COc1cc(S(=O)(=O)N2CCN(C(=O)c3cccs3)CC2)ccc1NC(C)=O,nt,nt,nt,i,i,nt
c1ccc2c(c1)nc(N1CCCCCC1)c1ccccc12,i,17.8µM,i,i,i,i
C=CCn1c(CNC(=O)c2cccs2)nnc1SCC(=O)Nc1ccc(C(=O)O)cc1,i,i,?,-62.9,i,i
Cc1ccc(O)c(C(CC(=O)NCc2ccco2)c2ccccc2)c1 (centres undefined),?,i,nt,i,i,i
Cc1ccn2c(Nc3ccc4c(c3)OCO4)c(-c3ccccn3)nc2c1,13µM,13µM,?,i,i,50µM
CCCC(c1nnnn1Cc1ccco1)N1CCN(C2CCCC2)CC1 (centres undefined),?,?,50µM,i,i,i
Cc1ccc(C(=O)/C=C/C(=O)O)cc1,i,i,10µM,i,?,i
COc1cc(/C=C2\SC(c3ccc(C)cc3)=NC2=O)cc(OC)c1OC,i,56µM,1µM,nt,i,?
O=C(CSc1nnc(CNC(=O)c2ccccc2)o1)NCc1ccco1,i,i,nt,i,i,i
CC1CCC(N2CCN(S(=O)(=O)Cc3ccccc3)CC2)CC1 (centres undefined),50µM,22µM,25µM,i,i,71µM
COc1ccccc1-c1nc(C#N)c(N2CCc3ccccc3C2)o1,10µM,?,?,nt,i,?
COc1cc(-c2cnc3c(NC(C)=O)cc(-c4ccccc4CN(C)C)cn23)cc(OC)c1OC,nt,nt,nt,i,i,nt
O=S(=O)(Nc1ccc2c(c1)nc1n2CCN(Cc2ccccc2)C1)c1ccccc1,i,i,?,nt,i,i
C[C@H](CO)N1C[C@H](C)[C@@H](CN(C)C(=O)c2ccccn2)Oc2cc(Br)ccc2S1(=O)=O,nt,nt,nt,i,i,nt
C#CCOCCOCCOCCNc1nc(N2CCN(C(=O)[C@H](CCCCN)n3cc([C@@H](N)CO)nn3)CC2)nc(N2CCN(C(=O)[C@H](Cc3cc4ccccc4[nH]3)n3cc([C@@H](N)CC(C)C)nn3)CC2)n1,45µM,nt,i[12.7 µM],nt,nt,nt
Cc1cccc(N2CCN(c3ncnc4c3nc3n4CCCCC3)CC2C)c1 (centres undefined),?,?,?,nt,nt,i
SMILES,BAZ2B inh,JMJD2A Tudor inh,G9a inh,PI5P4K alpha inh,PLK1 PBD block,HP1b binding inh
COc1ccc(C(C)n2c(C)c3c(C)nnc(C)c3c2C)cc1 (centres undefined),89µM!,?,?,nt,i,i
CC(C)S(=O)(=O)N1CCN(c2nc(-c3cccs3)nc3ccccc23)CC1,nt,i,nt,nt,nt,i
COC(=O)c1c(NC(=O)Cc2coc3cc(C)cc(C)c23)sc2c1CCC2,i,i,i,nt,nt,i
O=C(O)CSc1nc2ccccc2n1Cc1ccccc1,i,89.1µM,i,i,?,i
CCCCN1CCc2[nH]c(=S)[nH]c(=O)c2C1,i,25µM,35µM,i,i,i
c1ccc(-c2ccc(-c3ccccc3)[nH]2)cc1,nt,?,nt,i,i,i
Cc1ccc(CNC(=O)CSc2nc3ccccc3nc2Cc2ccc(C)cc2)cc1,i,i,i,nt,nt,i
O=C(CCN1C(=O)/C(=C/c2ccco2)SC1=S)Nc1ccc(C(=O)O)c(O)c1,45µM,50µM,22µM,-63,12µM,50µM
COc1ccc(OC)c(NC(=O)C2CCN(Cc3cnn(-c4ccccc4)c3-n3cccc3)CC2)c1,?,50µM,45µM,i,i,?
CSc1cc(-c2ccccc2)[nH]c(=O)c1C#N,i,i,i,i,i,i
CCCCOc1ccc(CN2CCCCC2)cc1,i,i,i,nt,i,i
CNS(=O)(=O)c1ccc(Cl)nc1,i,i,i,i,i,i
O=C(CNc1ccccc1)NNC1=NCCC1,?,i,10µM,i,?,i
CCc1ccc(C(=O)NNc2ccc(F)cc2F)cc1,i,?,i,i,?,i
O=C(COc1ccc2ccccc2c1)N/N=C/c1ccccn1,i,?,i[0.501 µM],i,18.9µM,?
C=CCc1cc(F)c(S(=O)(=O)N2CCN(S(=O)(=O)c3ccc4c(c3)OCCO4)CC2)cc1F,nt,i,nt,nt,nt,nt
Cc1ccc(N2CC(C(=O)OCc3nnc(-c4ccccc4)o3)CC2=O)cc1 (centres undefined),i,i,i,i,i,i
O=C(CCCC(=O)NCc1ccc(F)cc1)NCc1ccc(F)cc1,i,i,i,i,23.8µM,i
Cc1cccc(CN2CCN(c3ccccn3)CC2)c1,nt,3.2µM,nt,i,i,?
O=C(N/N=C\c1ccc(Cl)s1)c1ccc(Cn2cccn2)o1,i,50µM,i,i,27µM,i
COc1cccc2sc(Nc3nc(-c4ccccn4)cs3)nc12,50.1µM,nt,i,nt,nt,nt
Cc1nn(CC(=O)Nc2ccccc2)c(=O)c2ccccc12,i,i,i,i,i,i
Cc1ccc(/C=N/NC(=O)CSc2nnc(-c3ccccc3)n2-c2ccc(Cl)cc2)o1,?,i,44.7µM,i,i,i
Clc1ccc(C=NN2CCCCCC2)c(Cl)c1,nt,?,nt,i,i,i
Cn1cc(S(=O)(=O)Oc2ccccc2)c(=O)n(C)c1=O,i,i,i,i,i,i
